Inconclusive results are not listed. Active and inactive are the calls of the source.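 The calls were made as follows, unless noted: active = binding below the plate cutoff, the plate median minus 3 SD, with a reading above zero; inconclusive = below the plate cutoff but reading exactly zero; inactive = the rest.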
Tests used:
[1] = rapamycin-like changes in RPL19A-GFP expression – cell-based, S. cerevisiae, multiplex flow cytometry, primary screen (AID 1862; in the data active = percent of DMSO control GFP below about 86%;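 also: lower values mimic rapamycin by blocking the RPL19A rise seen in DMSO cells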); details: S. cerevisiae RPL19A-GFP strain, flow cytometry fluorescence, 3 h; at 10 µM; stronger effect = lower value
[2] = TOR pathway GLN3 branch reporter MEP2-GFP changes – S. cerevisiae, multiplex flow cytometry, primary screen (AID 1867;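 active = GFP response, as percent of the DMSO control, above the screen-wide mean plus 3 SD, about 139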;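 also: median GFP channel fluorescence of barcode-gated MEP2-GFP cells measured by flow cytometry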); details: S. cerevisiae MEP2-GFP strain, 3 h, at 10 µM, stronger effect = higher value, 100% means same as DMSO wells
[3] = TOR pathway RTG branch CIT2 reporter changes – S. cerevisiae, GFP fusion, multiplex flow cytometry, primary screen (AID 1870;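 active = percent response above a set limit, the screen-wide mean plus 3 SD, cut at about 130% in these data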;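 also: barcoded CIT2-GFP strain pooled with four other GFP strains with rapamycin as positive control; median GFP fluorescence per well over plate mean of DMSO wells so 100% = DMSO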); details: S. cerevisiae CIT2-GFP expression, 3 h, at 10 µM, stronger effect = higher value
[4] = TOR pathway LAP4-GFP level changes – S. cerevisiae, multiplex flow cytometry, primary screen (AID 1873;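 active = GFP signal, as percent of the solvent control, above the screen mean plus 3 SD, about 149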); details: S. cerevisiae LAP4-GFP expression, 3 h, at 10 µM, stronger effect = higher value
[5] = yeast AGP1-GFP level changes, GLN3 branch – cell-based, multiplex flow cytometry, S. cerevisiae, primary screen (AID 1887;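 active = GFP signal above the screen-wide mean plus 3 SD, that is over about 124.5% of the solvent control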;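 also: AGP1-GFP fusion strain of S. cerevisiae within a five-strain barcoded multiplex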); details: 3 h, at 10 µM, stronger effect = higher value
[6] = reduced mouse 2C T cell binding to pMHC/ICAM-1 vesicles – MLPCN validation set, flow cytometry, LFA-1/ICAM-1 modulator project, pilot screen (AID 2523;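 active = response below a set limit, under 55% cells CD8-positive and vesicle-bound, and CD8 cells' 90th-percentile brightness under 279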;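 as to vesicle binding response: mean PE anti-B7-1 fluorescence of CD8+ cells relative to row control; 100% = QL9-loaded vesicles with DMSO vehicle in the same plate row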); details: 2C mouse CD8+ T cells, at 7 µM, stronger effect = lower value; double positive events: measured here: CD8+/vesicle+ event percentage
[7] = target: Integrin beta-1 (Homo sapiens) + Integrin alpha-4 (Homo sapiens) (UniProt P13612+P05556); experiment: alpha4beta1 integrin LIBS antibody binding reduction – U937 cells, HUTS-21 mAb, flow cytometry, validation set, VLA-4 allosteric modulator project, pilot screen (AID 2674;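 active = inhibition above 50%, about 3 SD of the validation set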;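 also: antibody binding induced by the VLA-4 ligand LDV present at three times its Kd; 0% = LDV ligand with antibody and no compound and 100% = antibody without LDV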); details: HUTS-21 LIBS mAb binding, at 6.7 µM, stronger effect = higher value, binding induced by LDV ligand
Sequence of Integrin beta-1 (Homo sapiens) + Integrin alpha-4 (Homo sapiens) (P05556 whole entry, looked up): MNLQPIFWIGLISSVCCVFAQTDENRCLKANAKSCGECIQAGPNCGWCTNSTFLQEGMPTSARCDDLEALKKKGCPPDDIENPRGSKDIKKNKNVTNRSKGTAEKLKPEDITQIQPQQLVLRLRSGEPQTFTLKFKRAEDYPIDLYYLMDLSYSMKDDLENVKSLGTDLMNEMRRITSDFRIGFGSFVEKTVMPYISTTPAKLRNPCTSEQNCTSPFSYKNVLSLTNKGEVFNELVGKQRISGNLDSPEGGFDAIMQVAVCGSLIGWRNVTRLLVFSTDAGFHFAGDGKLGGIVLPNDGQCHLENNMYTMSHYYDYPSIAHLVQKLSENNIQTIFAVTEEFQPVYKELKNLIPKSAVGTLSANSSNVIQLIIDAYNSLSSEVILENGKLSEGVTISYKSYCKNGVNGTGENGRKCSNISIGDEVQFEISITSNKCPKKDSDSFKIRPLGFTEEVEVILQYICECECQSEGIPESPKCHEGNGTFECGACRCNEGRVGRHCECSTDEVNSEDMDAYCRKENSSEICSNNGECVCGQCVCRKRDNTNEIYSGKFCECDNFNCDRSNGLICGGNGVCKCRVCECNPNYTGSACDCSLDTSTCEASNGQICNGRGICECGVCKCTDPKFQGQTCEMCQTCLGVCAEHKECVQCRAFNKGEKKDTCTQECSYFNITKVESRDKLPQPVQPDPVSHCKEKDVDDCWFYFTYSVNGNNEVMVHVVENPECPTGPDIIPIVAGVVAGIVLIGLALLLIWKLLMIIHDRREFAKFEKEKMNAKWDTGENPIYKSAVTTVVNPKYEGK
Sequence of Integrin beta-1 (Homo sapiens) + Integrin alpha-4 (Homo sapiens) (P13612 whole entry, looked up): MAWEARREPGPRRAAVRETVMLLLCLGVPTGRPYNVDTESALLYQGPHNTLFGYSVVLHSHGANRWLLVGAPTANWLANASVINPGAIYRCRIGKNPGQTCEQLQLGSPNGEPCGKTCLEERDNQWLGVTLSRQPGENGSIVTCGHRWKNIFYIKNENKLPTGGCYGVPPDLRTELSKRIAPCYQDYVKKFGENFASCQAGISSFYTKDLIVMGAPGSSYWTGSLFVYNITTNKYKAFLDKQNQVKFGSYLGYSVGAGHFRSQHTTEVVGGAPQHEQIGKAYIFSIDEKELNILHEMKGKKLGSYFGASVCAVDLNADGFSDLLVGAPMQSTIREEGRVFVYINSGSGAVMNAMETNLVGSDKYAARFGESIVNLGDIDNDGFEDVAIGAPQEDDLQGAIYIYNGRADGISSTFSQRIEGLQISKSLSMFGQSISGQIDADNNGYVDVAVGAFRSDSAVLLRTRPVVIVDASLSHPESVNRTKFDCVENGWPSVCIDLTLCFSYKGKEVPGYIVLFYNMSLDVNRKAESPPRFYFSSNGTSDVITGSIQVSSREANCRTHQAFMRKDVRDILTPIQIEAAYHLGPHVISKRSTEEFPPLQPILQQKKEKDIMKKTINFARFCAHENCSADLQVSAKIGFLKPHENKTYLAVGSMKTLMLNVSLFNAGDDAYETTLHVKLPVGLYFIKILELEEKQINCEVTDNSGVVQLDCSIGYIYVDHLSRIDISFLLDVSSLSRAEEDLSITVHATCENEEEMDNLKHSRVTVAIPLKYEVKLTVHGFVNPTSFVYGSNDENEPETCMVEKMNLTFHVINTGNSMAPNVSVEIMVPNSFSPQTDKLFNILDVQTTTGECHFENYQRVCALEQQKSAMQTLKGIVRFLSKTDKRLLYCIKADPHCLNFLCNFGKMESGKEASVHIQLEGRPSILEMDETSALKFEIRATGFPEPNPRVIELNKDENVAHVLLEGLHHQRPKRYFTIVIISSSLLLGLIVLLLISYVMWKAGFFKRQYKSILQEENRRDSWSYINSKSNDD

[8] = calorie-restriction mimetic ROS inhibitors, yeast – validation compound set, pilot screen (AID 2706;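 active = superoxide response below 65% of plate, a cut near 3 SD across the whole screen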;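 also: yeast exposed to compound for one week at 30 degrees C before staining; 100% = mean of all compound wells on the same plate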); details: S. cerevisiae aging, superoxide DHE fluorescence; at 10 µM, stronger effect = lower value
[9] = target: Beta-adrenergic receptor kinase 1 (Homo sapiens) (UniProt P25098); experiment: GRK2 binders displacing RNA aptamer, biochemical, validation, human GRK2, bead flow cytometry (AID 488806;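 active = aptamer binding inhibition above 30%, about 3 SD of noise from non-fluorescent compounds; inactive = inhibition at or below 30%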); details: bead-bound GRK2, FAM-aptamer displacement, at 10 µM, stronger effect = higher value
Sequence of Beta-adrenergic receptor kinase 1 (Homo sapiens) (P25098 whole entry, looked up): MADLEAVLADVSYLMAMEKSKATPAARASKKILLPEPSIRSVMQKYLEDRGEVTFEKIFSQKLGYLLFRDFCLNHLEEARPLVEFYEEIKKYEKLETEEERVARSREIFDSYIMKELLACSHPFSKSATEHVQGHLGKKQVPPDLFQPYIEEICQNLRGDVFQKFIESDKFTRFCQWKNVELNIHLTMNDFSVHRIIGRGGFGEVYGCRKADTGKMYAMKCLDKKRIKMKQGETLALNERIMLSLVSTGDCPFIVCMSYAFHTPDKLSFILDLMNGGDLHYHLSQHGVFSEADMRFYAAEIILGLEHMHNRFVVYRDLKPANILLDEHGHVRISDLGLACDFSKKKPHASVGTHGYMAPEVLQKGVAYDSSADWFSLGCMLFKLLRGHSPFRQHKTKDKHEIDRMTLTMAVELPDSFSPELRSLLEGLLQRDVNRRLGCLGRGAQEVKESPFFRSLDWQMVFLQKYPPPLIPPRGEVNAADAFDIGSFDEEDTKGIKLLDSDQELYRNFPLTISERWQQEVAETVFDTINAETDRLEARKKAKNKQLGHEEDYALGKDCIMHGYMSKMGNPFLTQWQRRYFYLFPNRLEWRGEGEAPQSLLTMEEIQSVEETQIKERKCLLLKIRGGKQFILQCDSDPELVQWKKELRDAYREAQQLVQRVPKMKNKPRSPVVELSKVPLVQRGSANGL

[10] = target: Beta-2 adrenergic receptor (Homo sapiens) (UniProt P07550); experiment: agonist-induced loss of surface beta2AR – cell-based, FAP fluorogen, flow cytometry, validation set, pilot screen (AID 504459;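 active = percent response above 42, roughly 3 SD of non-fluorescent test compounds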;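 also: agonist-driven loss of surface beta2AR via internalization measured by FAP dye flow cytometry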); details: Am2.2-beta2AR cells, at 10 µM, stronger effect = higher value
Sequence of Beta-2 adrenergic receptor (Homo sapiens) (P07550 whole entry, looked up): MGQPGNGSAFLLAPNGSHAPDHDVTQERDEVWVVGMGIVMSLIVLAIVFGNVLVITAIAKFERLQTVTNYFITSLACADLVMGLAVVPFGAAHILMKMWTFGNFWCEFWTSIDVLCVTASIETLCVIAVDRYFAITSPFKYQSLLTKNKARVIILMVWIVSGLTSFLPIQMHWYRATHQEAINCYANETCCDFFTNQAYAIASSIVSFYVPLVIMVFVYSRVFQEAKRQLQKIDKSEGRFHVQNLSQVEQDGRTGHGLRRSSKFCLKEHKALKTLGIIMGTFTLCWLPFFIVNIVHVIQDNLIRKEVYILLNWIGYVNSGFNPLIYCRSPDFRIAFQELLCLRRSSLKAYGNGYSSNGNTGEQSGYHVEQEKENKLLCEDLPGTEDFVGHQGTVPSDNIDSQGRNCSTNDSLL

[11] = target: AP-2 complex subunit beta (Homo sapiens) (UniProt P63010); experiment: beta-arrestin/AP2 interaction blockers – biochemical, validation set, GST-AP2 beads, flow cytometry, pilot screen (AID 504541;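 active = inhibition above 54%, about 3 SD of non-fluorescent compounds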;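 also: AP2 carries R879A mutation and is captured from E. coli lysate; bead-bound FITC arrestin peptide fluorescence measuring arrestin peptide binding to AP2; 0% = DMSO wells and 100% = excess unlabeled arrestin peptide control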); details: FITC arrestin peptide, at 10 µM, stronger effect = higher value, AP2 beta2 appendage fragment, R879A mutant
Sequence of AP-2 complex subunit beta (Homo sapiens) (P63010 whole entry, looked up, the tested form may be a part, one chain of several): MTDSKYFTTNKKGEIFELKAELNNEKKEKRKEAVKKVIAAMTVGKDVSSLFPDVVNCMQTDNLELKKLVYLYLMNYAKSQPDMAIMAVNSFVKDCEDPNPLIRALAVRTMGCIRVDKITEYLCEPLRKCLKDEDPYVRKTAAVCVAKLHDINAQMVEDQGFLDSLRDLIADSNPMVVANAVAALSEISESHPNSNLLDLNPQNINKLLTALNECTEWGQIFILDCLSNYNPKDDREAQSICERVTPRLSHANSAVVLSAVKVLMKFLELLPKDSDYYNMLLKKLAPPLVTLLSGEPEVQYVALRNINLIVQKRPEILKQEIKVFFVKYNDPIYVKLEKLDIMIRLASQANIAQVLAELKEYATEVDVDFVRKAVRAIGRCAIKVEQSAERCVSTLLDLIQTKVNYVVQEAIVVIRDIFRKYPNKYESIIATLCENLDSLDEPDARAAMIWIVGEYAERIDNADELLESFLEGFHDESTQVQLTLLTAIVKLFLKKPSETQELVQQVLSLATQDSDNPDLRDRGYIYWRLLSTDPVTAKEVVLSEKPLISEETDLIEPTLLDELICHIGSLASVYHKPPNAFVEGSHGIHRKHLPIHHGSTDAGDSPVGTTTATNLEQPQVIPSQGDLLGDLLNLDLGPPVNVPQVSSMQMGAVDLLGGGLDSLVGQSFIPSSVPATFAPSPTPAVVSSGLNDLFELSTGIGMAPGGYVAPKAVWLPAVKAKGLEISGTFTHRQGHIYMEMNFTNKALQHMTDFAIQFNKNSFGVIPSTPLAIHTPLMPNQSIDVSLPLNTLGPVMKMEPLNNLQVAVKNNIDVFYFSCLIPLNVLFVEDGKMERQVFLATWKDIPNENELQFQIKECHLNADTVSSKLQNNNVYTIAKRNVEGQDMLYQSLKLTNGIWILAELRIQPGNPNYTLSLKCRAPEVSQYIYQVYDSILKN

[12] = cytosolic pH regulators acting via V-ATPase – S. cerevisiae, pHLuorin, HTS validation (AID 504600; in the data active = response above about 15%;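 also: plate controls were DMSO for no effect and reference compound for full effect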); details: V-ATPase proton transport, at 10 µM, stronger effect = higher value
[13] = test system: anti-desmoglein-3 scFv antibody binding to human DSG3; experiment: blockers of pathogenic pemphigus antibody–desmoglein-3 binding – biochemical, validation compound set, bead-based, flow cytometry, pilot screen (AID 588368); details: Protein G beads, DSG3-Fc, scFv-GFP binding, at 10 µM, stronger effect = lower value;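 also: signal is the median channel fluorescence of bead-bound GFP antibody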
[14] = Nile Red efflux blockade in pump-expressing yeast – validation compound set, multiplex, phenotypic, pilot screen (AID 588506;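 active = efflux inhibition above 0.42, the validation set average plus 4 SD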;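 also: Nile Red retained in cells so higher fluorescence means more efflux inhibition; 0 = negative control wells and 1 = enniatin B 25 µM full block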); details: S. cerevisiae pump-expressing triplex, Nile Red efflux flow cytometry; at 10 µM; stronger effect = higher value; the pumps come from Candida albicans
[15] = target: ATP-binding cassette sub-family B member 6 (Homo sapiens) (UniProt Q9NP58); experiment: blockers of ABCB6-driven porphyrin uptake – K562-ABCB6 cells, flow cytometry, validation set, pilot screen (AID 588550;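 active = inhibition above the screen-wide mean plus 3 SD, about 51%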;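 also: 0% = DMSO wells and 100% = benzethonium chloride 70 µM positive control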); details: K562-ABCB6 porphyrin accumulation, 1 h, at 10 µM, stronger effect = higher value
Sequence of ATP-binding cassette sub-family B member 6 (Homo sapiens) (Q9NP58 whole entry, looked up): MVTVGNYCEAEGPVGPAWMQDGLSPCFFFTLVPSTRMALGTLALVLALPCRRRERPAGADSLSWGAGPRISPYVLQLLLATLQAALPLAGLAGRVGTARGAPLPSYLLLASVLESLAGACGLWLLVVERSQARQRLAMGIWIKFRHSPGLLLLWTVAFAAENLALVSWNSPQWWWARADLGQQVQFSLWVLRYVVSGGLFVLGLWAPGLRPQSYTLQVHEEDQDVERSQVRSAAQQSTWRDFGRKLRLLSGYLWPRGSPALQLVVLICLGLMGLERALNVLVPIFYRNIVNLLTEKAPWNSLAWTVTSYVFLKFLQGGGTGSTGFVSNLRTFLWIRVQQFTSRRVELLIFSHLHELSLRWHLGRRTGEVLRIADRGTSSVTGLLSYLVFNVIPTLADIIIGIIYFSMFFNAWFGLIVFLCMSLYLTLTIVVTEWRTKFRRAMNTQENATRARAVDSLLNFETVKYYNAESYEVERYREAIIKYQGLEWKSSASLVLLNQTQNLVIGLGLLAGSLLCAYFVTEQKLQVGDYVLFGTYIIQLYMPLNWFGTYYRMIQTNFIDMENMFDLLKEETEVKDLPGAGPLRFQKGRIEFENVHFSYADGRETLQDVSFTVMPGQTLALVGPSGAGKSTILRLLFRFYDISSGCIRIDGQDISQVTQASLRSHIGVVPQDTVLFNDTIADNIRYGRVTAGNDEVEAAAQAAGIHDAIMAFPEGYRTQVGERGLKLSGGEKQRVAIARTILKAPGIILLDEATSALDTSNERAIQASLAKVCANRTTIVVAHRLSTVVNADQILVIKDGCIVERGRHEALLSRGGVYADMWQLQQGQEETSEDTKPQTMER

[16] = AML differentiation inducers, ER-HoxA9 marrow cells – cell-based, GFP/MAC1 double positive, flow cytometry, validation set, primary screen (AID 588685;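 active = differentiation response of at least 50%, scaled between solvent and reference control, from cells with both markers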;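 also: compound exposure lasts four days before antibody staining and flow analysis; 0% = DMSO wells and 100% = 5 µM fulvestrant positive control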); details: stronger effect = higher value, normalized: vehicle 0, fulvestrant 100
[17] = hit retest on RPL19A-GFP reporter strain – cell-based, S. cerevisiae, flow cytometry, cherry picks, mother/daughter gates, confirmation (AID 2270;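 active = GFP response below 50% of the DMSO control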); details: 3 h, at 10 µM, stronger effect = lower value, 100 = same GFP as DMSO wells
[18] = yeast TOR pathway reporter LAP4-GFP change – cell-based, cherry picks, flow cytometry, mother/daughter gates, confirmation (AID 2271;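 active = GFP response above 150% of the DMSO control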;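 also: ratio of sample to DMSO plate mean so 100% equals DMSO level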); details: S. cerevisiae LAP4-GFP strain, 3 h, at 10 µM, stronger effect = higher value, 100 means same as DMSO control
[19] = TOR pathway reporter MEP2-GFP, retest of hits – S. cerevisiae, flow cytometry GFP, cherry picks, confirmation (AID 2272;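 active = GFP response above 150% of the DMSO control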;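 also: ratio of well signal to plate DMSO mean so 100% equals DMSO level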); details: S. cerevisiae MEP2-GFP strain, 3 h, at 10 µM, stronger effect = higher value
[20] = TOR pathway CIT2 reporter hit retest – S. cerevisiae, GFP fusion, cherry picks, mother/daughter gates, confirmation (AID 2274;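 active = GFP response above 150% of the DMSO level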); details: S. cerevisiae CIT2-GFP strain, flow cytometry, 3 h, at 10 µM, stronger effect = higher value
[21] = measured here: daughter cell gate
[22] = measured here: mother cell gate

CCCCOc1ccc(OCCCN2CCOCC2)cc1
inactive: percent of DMSO control GFP [1] 86.5% | GFP response vs DMSO [2] 136% | percent response of DMSO control [3] 104% | GFP response vs DMSO [4] 86.9% | GFP response, % of DMSO [5] 95.9% | inhibition [7] 11.3% | superoxide response (% of plate) [8] 112% | aptamer binding inhibition [9] 3% | response [10] -8.98% | inhibition [11] -2.38% | response [12] 1.62% | binding (% of control) [13] 106% | efflux inhibition (fraction of control) [14] -0.06 | inhibition [15] 11% | differentiation response [16] 4.91%
56%: double positive events [6]

COc1ccc(-c2nc(C)c(C(C)=O)n2O)cc1OC
52.4%: double positive events [6]
inactive: percent of DMSO control GFP [1] 92.6% | GFP response vs DMSO [2] 106% | percent response of DMSO control [3] 114% | GFP response vs DMSO [4] 78.1% | vesicle binding response [6] 110% | inhibition [7] 5.49% | superoxide response (% of plate) [8] 97.4% | aptamer binding inhibition [9] 2% | response [10] -10.4% | inhibition [11] -13.1% | response [12] 1.53% | binding (% of control) [13] 103% | efflux inhibition (fraction of control) [14] 0.01 | inhibition [15] 11% | differentiation response [16] 0%

Cc1cc(C(C)(C)C)c(O)c(C)c1CC1=NCCN1
62.9%: double positive events [6]
inactive: percent of DMSO control GFP [1] 103% | GFP response vs DMSO [2] 116% | percent response of DMSO control [3] 114% | GFP response vs DMSO [4] 94.1% | vesicle binding response [6] 297% | inhibition [7] -29.4% | superoxide response (% of plate) [8] 93.7% | aptamer binding inhibition [9] 1% | response [10] 8.56% | inhibition [11] -0.66% | response [12] 0.6% | binding (% of control) [13] 106% | efflux inhibition (fraction of control) [14] 0.34 | inhibition [15] 12% | differentiation response [16] 7.37%

CC[C@H]1OC(=O)[C@H](C)[C@@H](O[C@H]2C[C@@](C)(OC)[C@@H](O)[C@H](C)O2)[C@H](C)[C@@H](O[C@@H]2O[C@H](C)C[C@H](N(C)C)[C@H]2O)[C@](C)(O)C[C@@H](C)[C@@H]2N[C@@H](COCCOC)O[C@H]([C@H]2C)[C@]1(C)O
active: response [12] 32.7%
63.9%: double positive events [6]
inactive: percent of DMSO control GFP [1] 95% | GFP response vs DMSO [2] 130% | percent response of DMSO control [3] 95.2% | GFP response vs DMSO [4] 79.2% | vesicle binding response [6] 137% | inhibition [7] 6.46% | superoxide response (% of plate) [8] 106% | aptamer binding inhibition [9] 29% | response [10] -13.2% | inhibition [11] -5.27% | binding (% of control) [13] 103% | efflux inhibition (fraction of control) [14] -0.31 | inhibition [15] 8% | differentiation response [16] -4.91%

Cc1c(OC(=O)CNC(=O)OC(C)(C)C)ccc2c3c(c(=O)oc12)CCC3
60.3%: double positive events [6]
inactive: percent of DMSO control GFP [1] 93.3% | GFP response vs DMSO [2] 123% | percent response of DMSO control [3] 90% | GFP response vs DMSO [4] 80.3% | vesicle binding response [6] 210% | inhibition [7] 9.37% | superoxide response (% of plate) [8] 101% | aptamer binding inhibition [9] -1% | response [10] -1.96% | inhibition [11] 4.15% | response [12] 0.35% | binding (% of control) [13] 107% | efflux inhibition (fraction of control) [14] 0.01 | inhibition [15] 1% | differentiation response [16] 0%

Cc1ccc(S(=O)(=O)Nc2ccc(S(=O)(=O)Nc3cc(C)nc(C)n3)cc2)cc1
inactive: percent of DMSO control GFP [1] 91.1% | GFP response vs DMSO [2] 120% | percent response of DMSO control [3] 108% | GFP response vs DMSO [4] 78.1% | vesicle binding response [6] 256% | inhibition [7] 23.9% | superoxide response (% of plate) [8] 89.7% | aptamer binding inhibition [9] 0% | response [10] 1.77% | inhibition [11] -0.21% | response [12] 15% | binding (% of control) [13] 101% | efflux inhibition (fraction of control) [14] -0.35 | inhibition [15] 6% | differentiation response [16] 26.2%
76%: double positive events [6]

O=C1OC(=O)C2C1[C@@H]1CC[C@H]2O1 (stereo not given in full)
60.8%: double positive events [6]
inactive: percent of DMSO control GFP [1] 96.6% | GFP response vs DMSO [2] 103% | percent response of DMSO control [3] 118% | GFP response vs DMSO [4] 72.6% | vesicle binding response [6] 195% | inhibition [7] -8.09% | superoxide response (% of plate) [8] 94.4% | aptamer binding inhibition [9] 3% | response [10] -8.34% | inhibition [11] -1.78% | response [12] -0.92% | binding (% of control) [13] 107% | efflux inhibition (fraction of control) [14] -0.24 | inhibition [15] 7% | differentiation response [16] -0.82%

CC(=O)[C@@]1(O)CC[C@H]2[C@@H]3CCC4=CC(=O)CC[C@]4(C)[C@H]3CC[C@@]21C
active: percent response of DMSO control [3] 139%
99.7%: GFP response, % of DMSO [20, 21]
53.6%: double positive events [6]
97.2%: GFP response relative to DMSO ([18]; measured here: mother cell gate response)
94.1%: GFP response relative to DMSO ([18]; measured here: daughter cell gate response)
105%: GFP response vs DMSO [17, 22]
99.5%: GFP response vs DMSO [17, 21]
101%: GFP response, % of DMSO [20, 22]
inactive: percent of DMSO control GFP [1] 92.2% | GFP response vs DMSO [2] 130% | GFP response vs DMSO [4] 97.4% | GFP response vs DMSO [17] 104% | GFP response relative to DMSO [18] 95% | GFP response vs DMSO [19] 97.8% | GFP response, % of DMSO [20] 100% | vesicle binding response [6] 216% | inhibition [7] -13.9% | superoxide response (% of plate) [8] 104% | aptamer binding inhibition [9] -15% | response [10] -16.3% | inhibition [11] 42.9% | response [12] -8.27% | binding (% of control) [13] 217% | efflux inhibition (fraction of control) [14] 0.27 | inhibition [15] 2% | differentiation response [16] 40.1%

O=c1n(CCCN2CCN(c3cccc(Cl)c3)CC2)nc2ccccn12
inactive: percent of DMSO control GFP [1] 91.5% | GFP response vs DMSO [2] 112% | percent response of DMSO control [3] 106% | GFP response vs DMSO [4] 75.9% | GFP response, % of DMSO [5] 92.4% | inhibition [7] 1.61% | superoxide response (% of plate) [8] 102% | aptamer binding inhibition [9] 2% | response [10] 2.3% | inhibition [11] -2.13% | response [12] 1.41% | binding (% of control) [13] 102% | efflux inhibition (fraction of control) [14] -0.2 | inhibition [15] 11% | differentiation response [16] 5.73%
69.6%: double positive events [6]

CN(C)CCCN1c2ccccc2CCc2ccc(Cl)cc21
inactive: percent of DMSO control GFP [1] 100% | GFP response vs DMSO [2] 99.7% | percent response of DMSO control [3] 101% | GFP response vs DMSO [4] 98% | GFP response, % of DMSO [5] 97.1% | inhibition [7] 12.3% | superoxide response (% of plate) [8] 97.5% | aptamer binding inhibition [9] -3% | response [10] 38.7% | inhibition [11] -2% | response [12] -7.85% | binding (% of control) [13] 112% | inhibition [15] 18% | differentiation response [16] -10.4%
active: efflux inhibition (fraction of control) [14] 0.51
65%: double positive events [6]
